This passage reports PBM binding z-score results from the supplement of paper PMC6555819.

Common to all, as to assay: PBM binding z-score (relative to random genomic background probes); higher = stronger binding; sequences stand for … in GC…GCGATTGACAGCGTAGAATGAAGG
Experiment [1] has as its system FXR:RXRa (NR concentration 270 nM, RXRa partner concentration 90 nM). The method, boiled down: (§1)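 On custom Agilent 4×180K arrays, double-stranded probes with 34-nt variable regions carried direct-repeat seeds, single-nucleotide variants, half-site ablations or random human genomic background. Ligand-free nuclear receptor dimers were applied for 1 h, and binding was read with antibodies against each partner (one per run). Binding z-scores come from regression-normalized fluorescence, with the random background probes as reference.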

In experiment [2] the test system is LXRa:RXRa (NR concentration 270 nM, RXRa partner concentration 90 nM). In outline: as §1
The test system of experiment [3] is LXRa homodimer (NR concentration 270 nM). In outline:
as §1

For experiment [4], the system named is LXRb:RXRa (NR concentration 270 nM, RXRa partner concentration 90 nM). The method, boiled down:
as §1

The subject of experiment [5] is LXRb homodimer (NR concentration 270 nM). The method, boiled down:
as §1

The test system of experiment [6] is PPARa:RXRa (NR concentration 270 nM, RXRa partner concentration 90 nM). In outline: as §1
The subject of experiment [7] is PPARg:RXRa (NR concentration 180 nM, RXRa partner concentration 90 nM). The method, boiled down: as §1
The subject of experiment [8] is PPARg:RXRa 270nM:90nM, anti-RXR (NR concentration 270 nM, RXRa partner concentration 90 nM). The method, boiled down:
as §1

The test system of experiment [9] is PPARg:RXRa 30nM:10nM, anti-RXR (NR concentration 30 nM, RXRa partner concentration 10 nM). The method, boiled down:
as §1

The subject of experiment [10] is PPARg:RXRa 90nM:30nM, anti-RXR (NR concentration 90 nM, RXRa partner concentration 30 nM). The method, boiled down:
as §1

The test system of experiment [11] is PPARg:RXRa DBDmut IVT, anti-RXR (DBD mutation: RXRa K156A/R161A, NR concentration 270 nM, RXRa partner concentration 90 nM). In outline: as §1
Experiment [12] has as its system PPARg:RXRa IVT, anti-PPARg (NR concentration 270 nM, RXRa partner concentration 90 nM). In outline: as §1
In experiment [13] the test system is PPARg DBDmut:RXRa IVT, anti-PPARg (DBD mutation: PPARg1 K132A/R137A, NR concentration 270 nM, RXRa partner concentration 90 nM). The method, boiled down:
as §1

For experiment [14], the system named is PPARg DBDmut IVT, anti-PPARg (DBD mutation: PPARg1 K132A/R137A, NR concentration 270 nM). In outline: as §1
The subject of experiment [15] is PPARg homodimer (NR concentration 180 nM). In outline:
as §1

Experiment [16] has as its system PXR:RXRa (NR concentration 270 nM, RXRa partner concentration 90 nM). The method, boiled down: as §1
The subject of experiment [17] is PXR homodimer (NR concentration 270 nM). The method, boiled down: as §1
The subject of experiment [18] is RARa:RXR (NR concentration 270 nM, RXRa partner concentration 90 nM). In outline: as §1
Experiment [19] relates to RARa homodimer (NR concentration 270 nM). The method, boiled down: as §1
The subject of experiment [20] is RARb:RXRa (NR concentration 270 nM, RXRa partner concentration 90 nM). In outline: as §1

CCTAGTTGGTCAGGAGGTCACACAACGGATATGA: the PBM binding z-score in [1] is 3.71; in experiment [2] it was 3.52; in [3], 1.69; in experiment [4], 3.53; in experiment [5] it was 0.623; in [6], 4.25. Besides, the PBM binding z-score in [7] was 3.47; in experiment [8], 4.16; in experiment [9] it was 1.47; in experiment [10] it was 3.3; in [11], 1.95; in experiment [12], 3.66. Besides, the PBM binding z-score in experiment [13] worked out at 0.747; in experiment [14] it was 0.329; in [15], 3.64; in experiment [16], 4.16; in experiment [17], 1.53; in experiment [18], 4.94. Moreover, the figures for the PBM binding z-score in experiment [19] and in experiment [20] were 2.05 and 3.63, respectively.

For ATCGAAAGGTCGAAGGTGAGTATTCCCACCCGAA, the PBM binding z-score in experiment [1] turned out to be 4.33; in experiment [2] it was 3.66; in [3], 0.077; in [4] it was 2.78; in experiment [5], 0.842; in experiment [6] it was 4.58. Further, the PBM binding z-score in experiment [7] was 4.28; in [8], 5; in experiment [9], 1.99; in [10], 4.39; in [11], 0.38; in experiment [12], 2.13. Moreover, the PBM binding z-score in [13] was 0.944; in experiment [14], 0.361; in experiment [15], 2.58; in experiment [16] it was 2.89; in experiment [17], -0.082; in [18], 4.32. In addition, the PBM binding z-score amounted to 0.118 in [19] and 3.64 in [20].

Consider GATACAGGATCAAGGCCAGAGTACGCGTATTGAT, for which the PBM binding z-score in experiment [1] was -0.429; in experiment [2], -0.625; in experiment [3] it was -0.269; in experiment [4], -0.535; in experiment [5], -0.452; in experiment [6], -0.133. Also, the PBM binding z-score in experiment [7] is 0.979; in [8] it was 0.356; in [9] it was 0.0722; in experiment [10] it was 0.052; in [11], -0.344; in experiment [12], -0.0749. Moreover, the PBM binding z-score in [13] is 0.581; in experiment [14], 0.288; in [15], -0.0406; in experiment [16], -0.253; in experiment [17] it was -0.0263; in experiment [18], -0.382. Also, the PBM binding z-score in experiment [19] is -0.179; in experiment [20], 0.164.

In the case of GCTCGGAGGACAAGGTCAGTGCTTTGTCCGTAGA, the PBM binding z-score in experiment [1] is 1.54; in experiment [2], 1.23; in experiment [3] it was -0.17; in experiment [4], 1.09; in experiment [5] it was -0.53; in [6] it was 1.94. Moreover, the PBM binding z-score in experiment [7] was 0.00556; in [8] it was 1.33; in experiment [9], -0.784; in [10] it was 0.326; in experiment [11], -0.0896; in experiment [12], 0.926. Also, the PBM binding z-score is -1.08 in experiment [13]; -0.85 in experiment [14]; 0.917 in experiment [15]; 1.43 in experiment [16]; -0.565 in experiment [17]; 1.37 in [18]. The PBM binding z-score in [19] was -1.15; in [20], 3.46.

Regarding TCATATAGGTAAAACAGGTGAAAGTCGGCATCTA, the PBM binding z-score in experiment [1] came out at 1.42; in experiment [2], 1.1; in experiment [3], 0.257; in experiment [4], 1.01; in experiment [5] it was 0.235; in experiment [6], 1.82. Moreover, the PBM binding z-score in experiment [7] is 1.12; in [8], 2.64; in experiment [9], 4.06; in experiment [10], 3.67; in experiment [11] it was 3.88; in experiment [12], 2.77. Further, the PBM binding z-score turned out to be 0.289 in [13]; 1.07 in experiment [14]; 1.06 in experiment [15]; 0.972 in experiment [16]; 0.0725 in experiment [17]; 1.62 in [18]. The PBM binding z-score in experiment [19] was determined as 1.05; in experiment [20], 0.579.

For the sequence TCTTGTAGATCAATAGAGGTAAAGAAAGTGCGCT, the PBM binding z-score in experiment [1] is 0.355; in [2], 0.562; in experiment [3] it was -0.497; in experiment [4], 0.281; in experiment [5] it was -0.231; in experiment [6], 0.706. For the same sequence, the PBM binding z-score in [7] was -0.0447; in [8], 1.14; in experiment [9] it was 2.57; in experiment [10], 1.62; in experiment [11] it was 1.51; in [12], 0.822. Also, the PBM binding z-score in experiment [13] was 0.0443; in experiment [14] it was 0.312; in [15] it was -0.815; in experiment [16] it was 0.573; in experiment [17] it was 0.0758; in experiment [18], 0.505. The PBM binding z-score in [19] is -0.142; in experiment [20] it was -0.0126.

Consider ATCTCAAGGTAAAGATAGTTCAGTGAATGCAAAT, for which the PBM binding z-score in [1] was determined as 0.707; in experiment [2], 5.22; in experiment [3] it was 0.562; in experiment [4], 1.38; in [5], 0.331; in [6], 0.546. Moreover, the PBM binding z-score in experiment [7] was determined as 0.372; in experiment [8], 0.508; in experiment [9], 0.448; in experiment [10], 0.296; in [11], 0.21; in [12] it was 0.461. Further, the PBM binding z-score in experiment [13] was 0.586; in experiment [14], 1.27; in experiment [15], 0.584; in [16], 2; in experiment [17] it was 1.05; in experiment [18], 0.797. In addition, the results for the PBM binding z-score in [19] and in experiment [20] were 0.976 and 1.16, respectively.
